# Test results as given in PubChem BioAssay (NCI).
# This is part of a sample that, as a whole, favours compounds with a hit. Of some 83,000 tested, about 20% had one in any assay.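 The endpoint reported here, percent growth, reads 100 for growth as untreated, 0 for no net growth and -100 for all cells dead.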 Calls of active or inactive are those of the source.
# System: A549/ATCC NSCLC
# Assay: NCI-60 one-dose screen, 48 h (100 = growth as untreated, 0 = no growth, -100 = all killed)
# Conditions: 10 µM unless noted
# Method: Growth inhibition of the A549/ATCC human Non-Small Cell Lung tumor cell line is measured as a screen for anti-cancer activity. Cells are grown in 96 well plates and exposed to the test compound for 48 hours. Compounds are tested at a single concentration, which is 10^-5 M for most compounds. The reported endpoint is percent growth (GI% or GIPRCNT), where numbers from 0 - 100% represent growth inhibition, and numbers from -100% - 0 represent cell death. For example, a value of 40 represents 60% growth inhibition. A value of 0 means no net growth occurred over the course of the experiment. A value of -40 indicates 40% of cells at the beginning of the experiment died by the end of the experiment. A value of -100 means all cells are dead at the end of the experiment.
# NCI-60 Human Tumor Cell Lines Screen was performed using the standard one-dose NCI protocol, which is described in more detail at https://dtp.cancer.gov/discovery_development/nci-60/default.htm.
# Compounds with GIPRCNT values below 10 were considered active. Activity score was based on GIPRCNT using the following formula: […]
# Score is 0 for GIPRCNT values of 100 or above, 50 for GIPRCNT values of 0, and 100 for GIPRCNT values of -100.
row,Structure (SMILES),growth
1,COc1cc(C2CC(c3ccc(C)cc3)=NN2C=O)ccc1OCCN(C)C (stereo not given),84.6% (inactive)
2,CCOC(=O)c1cnc2c(C)cc(C)cc2c1NCCCN(C)C,1.69% (active)
3,Cn1cc(NC(=O)Nc2cc(C(=O)O)n(C)c2)cc1C(=O)O,102% (inactive)
4,C/C(=C\CCc1ccoc1)CC/C=C(\C)CCCN1CCSCC1,28.4% (inactive)
5,Oc1c(N=Nc2nn[nH]n2)ccc2ccccc12,77.8% (inactive)
6,Cc1ccccc1NC(=O)NC(CC(N)=O)c1ccc2c(c1)nc(-c1cccc(Oc3ccc(C(C)(C)C)cc3)c1)n2CCCN1CCCCC1C (stereo not given),54.9% (inactive)
7,CCN(CC)c1ccc(C(=C2C=CC(=[N+](CC)Cc3cccc(S(=O)(=O)O)c3)C=C2)c2ccc(N(CC)Cc3cccc(S(=O)(=O)O)c3)cc2)cc1,-4.01% (active)
8,C/C(=C\CCc1ccoc1)CC/C=C(\C)CCCN1CCOCC1,63.6% (inactive)
9,O=C(O)C1C(c2ccccc2)c2ccccc2C(O)C1CO (stereo not given),111% (inactive)
10,C(=C1c2ccccc2-c2ccccc21)c1ccncc1,49.1% (inactive)
11,COc1cccc(/C=N/Nc2nc3ccccc3s2)c1OC,69.1% (inactive)
12,O=c1[nH]c(N2CCC(Cc3ccccc3)CC2)nc2sc3c(c12)CCCC3,77.5% (inactive)
13,COc1cc(C2CC(C3C(=O)N(C)C(=O)N(C)C3=O)=NN2C=O)cc(OC)c1OC (stereo not given),75.1% (inactive)
14,CC1C(C)N(C(=O)CCl)c2ccccc2N1C(=O)CCl (stereo not given),38.4% (inactive)
15,C(=C1c2ccccc2-c2ccccc21)c1ccccn1,63.7% (inactive)
16,Cc1n(Cc2ccc3ccccc3c2)cc[n+]1Cc1ccc2ccccc2c1,42.3% (inactive)
17,Cc1sc2nc(NCCc3cccs3)[nH]c(=O)c2c1C,58.7% (inactive)
18,COC(=O)CC1=C(c2ccc([N+](=O)[O-])cc2)CCC1=O,94.7% (inactive)
19,O=C(Nc1cccc(Cl)c1)Nc1cccc(Cl)c1,52.4% (inactive)
20,COc1ccc(NC(=O)c2ccccc2-c2ccccc2)c(C(N)=O)c1,46.5% (inactive)

row,Structure (SMILES),growth
1,CO[C@H]1/C=C/O[C@@]2(C)Oc3c(C)c(O)c4c(O)c(c(/C=N/N5C(C)CN(Cc6ccc(C#N)cc6)CC5C)c(O)c4c3C2=O)NC(=O)/C(C)=C\C=C\[C@H](C)[C@H](O)[C@@H](C)[C@@H](O)[C@@H](C)[C@H](OC(C)=O)[C@@H]1C (stereo not given in full),21.7% (inactive)
2,O=C(Nc1ccccc1S)c1ccccc1,93.8% (inactive)
3,CCOC(=O)C(C(=O)OCC)C1CCCCC1,96.8% (inactive)
4,COc1ccccc1-n1c(-c2ccc(O)cc2C)cn2c3c(=O)[nH]c(=O)n(C)c3nc12,86.6% (inactive)
5,C[C@]12CCC(=O)C=C1CC[C@H]1[C@@H]3C[C@@H](O)[C@](O)(C(=O)CO)[C@@]3(C)C[C@H](O)[C@@]12F,63.1% (inactive)
6,O=C(CSc1ncc(-c2ccccc2)n1-c1ccccc1)Nc1ccc(-c2nc3ccccc3s2)cc1,20.3% (inactive)
7,CC(=O)N1N=C(c2ccc(Cl)cc2)CC1c1c(C)nn(-c2ccccc2)c1N(C)Cc1ccccc1 (stereo not given),53.5% (inactive)
8,CC(NNC(=S)N1CCCCCC1)c1ccc2ccccc2n1 (stereo not given),13.9% (inactive)
9,O=C(/C=C/c1ccc(C(F)(F)F)cc1)c1ccc(Nc2nc(NCCO)nc(NCCO)n2)cc1,34.9% (inactive)
10,O=C1OC2(c3ccccc31)c1ccccc1-c1ccccc12,72.4% (inactive)
11,COc1ccc(/C=C2\CCc3ccccc3C2=O)cc1,77.4% (inactive)
12,COc1ccc([N+](=O)[O-])c(S(=O)(=O)c2ccc(Cl)cc2)n1,99.2% (inactive)
13,COc1cccc(CCN2C(=O)CCC3=C2CCC3=O)c1,112% (inactive)
14,O=C(Oc1cccc2ccccc12)c1ccccc1C(=O)c1ccccc1,88.3% (inactive)
15,O=C1OC(Oc2ccccc2)(c2ccccc2)c2ccccc21 (stereo not given),95% (inactive)
16,CC1=C([Se]CC(OC(=O)[C@@H](CSSC(C)(C)C)NC(=O)C(C)(C)C)C(=O)NCCCCCC(=O)OCc2ccccc2)C(=O)c2ccccc2C1=O (stereo not given in full),1.31% (active)
17,N/C(=N\C(N)=N\c1nc2ccccc2s1)c1ccnc(Cl)c1,47.4% (inactive)
18,O=C1N=C(N2CCOCC2)S/C1=C\c1cn(-c2ccccc2)nc1-c1ccccc1,94.8% (inactive)
19,O=CNc1ccc2c(c1)Cc1cc([N+](=O)[O-])ccc1-2,18.6% (inactive)
20,CC(=O)OC1Oc2cc(C)c(C)cc2-c2oc(=O)c(-c3ccccc3)cc21 (stereo not given),24.8% (inactive)
